Source: the supplement of paper PMC7366291
Structures can show the parent of a compound that is named as a salt. ± gives the standard deviation or the standard deviation of the averaged measurements.

Assays:
Details in all cases: 25 µM; exposure: 24-48 hpf
[1] = system: Danio rerio Tg(wt1b:EGFP) embryo, pronephros; experiment: glomerular separation, fold change vs DMSO control; higher = glomeruli further apart (abnormal)
In short: (§1)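 Dechorionated Tg(wt1b:EGFP) zebrafish embryos were treated with 25 μM compound in 0.5% DMSO, in HEPES-buffered E3 with 0.003% PTU, from 24 to 48 hpf at 28.5°C. On maximum projections of dorsal pronephros images, 16 hand-placed reference points in Fiji gave distances and angles, and values more than 2 SD from the feature mean were left out. Results are fold changes over the mean of same-day DMSO-treated embryos.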

[2] = system: Danio rerio Tg(wt1b:EGFP) embryo, pronephros; experiment: glomerular width (mean of left and right), fold change vs DMSO control; higher = wider glomerulus
In short: as §1

[3] = system: Danio rerio Tg(wt1b:EGFP) embryo, pronephros; experiment: fraction of imaged embryos annotated as normal kidney; higher = less nephrotoxic; extreme values may be limits of the assay
In short: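 The read-out is the proportion of embryos in each treatment manually annotated as normal-kidney. Exposure ran from 24 to 48 hpf at 28.5°C in 12-well plates, using dechorionated Tg(wt1b:EGFP) zebrafish embryos in 5 mM HEPES-buffered E3 with 0.003% PTU, 0.5% DMSO and 25 μM compound. For imaging, larvae were anaesthetised with tricaine, positioned dorsally in agarose-filled 96-well plates and captured by widefield fluorescence (470 nm, 10 z-slices), with scoring done on maximum projections.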

[4] = system: Danio rerio Tg(wt1b:EGFP) embryo, pronephros; experiment: pronephric angle neck segment to proximal convoluted tubule (mean of left and right), fold change vs DMSO control; higher = larger pronephric angle
In short: as §1

Structure (SMILES) | glomerular separation [1] | glomerular width [2] | fraction of imaged embryos annotated as normal kidney [3] | pronephric angle neck segment [4]
CN1CCC[C@@H]1CCO[C@](C)(c1ccccc1)c1ccc(Cl)cc1 [Clemastine fumarate] | 0.925 ± 0.57 | 1.01 ± 0.058 | 0.818 | 0.9686 ± 0.0025
NC1CCN(c2c(F)cc3c(=O)c(C(=O)O)cn(C4CC4)c3c2Cl)C1 (stereo not drawn) [Clinafloxacin] | 1.2 ± 0.45 | 1.03 ± 0.087 | 1 | 0.962 ± 0.038
CC[N+](CC)(CC)CCC(O)(c1ccccc1)C1CCCCC1 (stereo not drawn) [Tridihexethyl chloride] | 1.14 ± 0.4 | 0.925 ± 0.012 | 0.818 | 1.04 ± 0.026
CC[C@]12CCCN3CCc4c(n(c5ccccc45)[C@@](O)(C(=O)OC)C1)[C@@H]32 [Vincamine] | 0.967 ± 0.23 | 0.965 ± 0.01 | 0.909 | 1.05 ± 0.057
O=C(O)[C@H]1/C(=C/CO)O[C@@H]2CC(=O)N21 [Clavulanate potassium salt] | 0.835 ± 0.22 | 1.04 ± 0.032 | 0.833 | 1.001 ± 0.00045
Cc1cc(C)nc(NS(=O)(=O)c2ccc(N)cc2)n1 [Sulfamethazine sodium salt] | 1.11 ± 0.43 | 1.08 ± 0.048 | 0.917 | 1.01 ± 0.031
O=C(O)/C=C/c1ccc(Cn2ccnc2)cc1 [Ozagrel hydrochloride] | 1.04 ± 0.32 | 1.01 ± 0.032 | 0.833 | 0.98 ± 0.011
CC(C(=O)O)c1cccc(Oc2ccccc2)c1 (stereo not drawn) [Fenoprofen calcium salt dihydrate] | 3.89 ± 1.7 | 0.88 ± 0.059 | 0 | 1.55 ± 0.027
CNCC[C@@H](Oc1ccccc1C)c1ccccc1 [Tomoxetine hydrochloride] | 1.04 ± 0.55 | 0.979 ± 0.023 | 0.75 | 1 ± 0.022
CC(C)(C)NC[C@H](O)COc1nsnc1N1CCOCC1 [Timolol maleate salt] | 0.812 ± 0.37 | 0.9995 ± 0.0057 | 0.833 | 0.9989 ± 0.0023
CO[C@H]1/C=C/O[C@@]2(C)Oc3c(C)c(O)c4c(O)c(c5c(nc6cc(C)ccn65)c4c3C2=O)NC(=O)/C(C)=C\C=C\[C@H](C)[C@H](O)[C@@H](C)[C@@H](O)[C@@H](C)[C@H](OC(C)=O)[C@@H]1C [Rifaximin] | 0.666 ± 0.16 | 1.06 ± 0.019 | 0.833 | 0.984 ± 0.022
CCCCCNC(=N)N/N=C/c1c[nH]c2ccc(OC)cc12 [Tegaserod maleate] | 1.26 ± 0.31 | 0.997 ± 0.032 | 0.7 | 0.963 ± 0.048
CC(=O)Nc1c(I)c(NC(C)=O)c(I)c(C(=O)O)c1I [Diatrizoic acid dihydrate] | 1.34 ± 0.56 | 1.03 ± 0.016 | 0.583 | 1.05 ± 0.033
CN1[C@@H]2CC[C@H]1C[C@@H](OC(=O)C(O)c1ccccc1)C2 (mixture of isomers) [Homatropine hydrobromide (R,S)] | 0.957 ± 0.29 | 1.06 ± 0.015 | 0.75 | 0.9643 ± 0.0018
COc1ccc(C(Cl)=C(c2ccc(OC)cc2)c2ccc(OC)cc2)cc1 [Chlorotrianisene] | 0.709 ± 0.16 | 1.028 ± 0.007 | 1 | 0.953 ± 0.013
NC[C@@H]1O[C@@H](O[C@H]2[C@H](O)[C@@H](O[C@H]3O[C@H](CO)[C@@H](O)[C@H](N)[C@H]3O)[C@H](N)C[C@@H]2N)[C@@H](O)[C@H](O)[C@H]1O [Kanamycin A sulfate] | 1.07 ± 0.33 | 1.01 ± 0.046 | 0.667 | 1.01 ± 0.052
CC(C)(C)NC[C@H](O)COc1cccc2c1CCCC2=O [(-) -Levobunolol hydrochloride] | 0.705 ± 0.17 | 1.07 ± 0.0039 | 0.917 | 0.944 ± 0.052
CCCCOC(=O)c1ccc(N)cc1 [Butamben] | 1.07 ± 0.41 | 1.04 ± 0.12 | 0.917 | 0.9834 ± 0.0087
CCC(C)(C)c1ccc(CC(C)CN2C[C@@H](C)O[C@@H](C)C2)cc1 (stereo partly drawn) [Amorolfine hydrochloride] | 0.874 ± 0.48 | 0.987 ± 0.017 | 0.917 | 0.983 ± 0.05
CC(=O)S[C@@H]1CC2=CC(=O)CC[C@]2(C)[C@H]2CC[C@@]3(C)[C@@H](CC[C@@]34CCC(=O)O4)[C@H]12 [Spironolactone] | 0.838 ± 0.13 | 0.912 ± 0.011 | 1 | 0.986 ± 0.036
C#CCN(C)CCCOc1ccc(Cl)cc1Cl [Clorgyline hydrochloride] | 0.959 ± 0.32 | 1.05 ± 0.029 | 1 | 0.984 ± 0.047
CN1CCC(=C2c3ccccc3CCc3sccc32)CC1 [Pizotifen malate] | 1.26 ± 0.48 | 0.84842 ± 0.00054 | 1 | 1.06 ± 0.0029
NC(=O)N1c2ccccc2CC(=O)c2ccccc21 [Oxcarbazepine] | 0.94 ± 0.28 | 1 ± 0.035 | 0.833 | 0.9454 ± 0.0088
CC(C)(C)NC(=O)[C@@H]1CN(Cc2cccnc2)CCN1C[C@@H](O)C[C@@H](Cc1ccccc1)C(=O)N[C@H]1c2ccccc2C[C@H]1O [Indinavir sulfate] | 1.35 ± 0.6 | 0.851 ± 0.062 | 1 | 1.101 ± 0.002
CN(C)CCOC(c1ccc(Cl)cc1)c1ccccn1 (stereo not drawn) [Carbinoxamine maleate salt] | 0.746 ± 0.34 | 0.999 ± 0.048 | 0.9 | 1.01 ± 0.026
CC(Oc1c(Cl)cccc1Cl)C1=NCCN1 (stereo not drawn) [Lofexidine] | 1.06 ± 0.22 | 0.9921 ± 0.0057 | 0.833 | 0.96 ± 0.028
C(=C\c1ccccc1)/CN1CCN(C(c2ccccc2)c2ccccc2)CC1 [Cinnarizine] | 1.15 ± 0.31 | 1.03 ± 0.024 | 0.75 | 0.995 ± 0.045
